A selection: hits, their analogues and other compounds. The true share with any hit is near 5.7%.
JMJD2A Tudor inh = inhibitors of human JMJD2A Tudor domain; 390,000 compounds, 4.4% hits; AID 504339; AlphaScreen JMJD2A-Tudor / H3K4me3 peptide binding; Potency, µM (titrated, usually from 114 µM), for inactives: at the highest dose activity change, negative = inhibition, actives largely listed as inhibitors; O75164; also: potency is read from the fitted curve at half-maximal effect; % is scaled to controls: 0 for no effect and ±100 for the full control effect; nearly all actives have a fitted effect of over 50% in size
L3MBTL1 block = blocks human L3MBTL1. Q9Y468. AlphaScreen L3MBTL1–H3K9me1 peptide binding. Potency, µM (highest dose often 57.1 µM), for the others: at the top dose activity, negative = inhibition, hits mostly inhibitors. 230,000 compounds, 0.66% hits; also: potency is read from the fitted curve at half-maximal effect; % is scaled to controls: 0 for no effect and ±100 for the full control effect; nearly all actives have a fitted effect of over 60% in size
Target sequence (Q9Y468 whole entry, looked up): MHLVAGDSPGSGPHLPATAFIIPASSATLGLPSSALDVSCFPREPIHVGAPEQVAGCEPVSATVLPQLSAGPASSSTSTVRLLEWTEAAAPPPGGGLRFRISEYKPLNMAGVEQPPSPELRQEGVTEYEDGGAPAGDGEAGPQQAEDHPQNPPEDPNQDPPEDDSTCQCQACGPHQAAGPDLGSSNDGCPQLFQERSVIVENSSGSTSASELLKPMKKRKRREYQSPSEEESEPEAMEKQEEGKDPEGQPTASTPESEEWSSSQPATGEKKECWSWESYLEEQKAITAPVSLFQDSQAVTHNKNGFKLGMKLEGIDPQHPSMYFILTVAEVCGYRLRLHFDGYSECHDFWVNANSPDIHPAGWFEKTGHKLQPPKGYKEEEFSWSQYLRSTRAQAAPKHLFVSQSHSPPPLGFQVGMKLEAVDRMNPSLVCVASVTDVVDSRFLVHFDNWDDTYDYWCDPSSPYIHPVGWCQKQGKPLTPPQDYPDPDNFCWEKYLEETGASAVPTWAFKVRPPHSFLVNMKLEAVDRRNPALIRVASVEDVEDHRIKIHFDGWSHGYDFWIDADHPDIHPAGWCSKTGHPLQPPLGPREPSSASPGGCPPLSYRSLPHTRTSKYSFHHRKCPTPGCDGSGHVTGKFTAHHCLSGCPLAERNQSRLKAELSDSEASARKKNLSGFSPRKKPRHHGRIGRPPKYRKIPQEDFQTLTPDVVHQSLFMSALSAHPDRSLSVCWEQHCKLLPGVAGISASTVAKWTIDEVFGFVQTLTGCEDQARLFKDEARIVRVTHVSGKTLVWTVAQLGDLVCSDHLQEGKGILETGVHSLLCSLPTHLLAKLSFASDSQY
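L3MBTL1 (50 nM) pre-complexed 30 min with biotinylated H3(1-15)K9me1 peptide (75 nM), then compounds added for 30 min at room temperature; AlphaScreen streptavidin donor/nickel chelate acceptor beads (10 ug/mL final) read after 30 min dark incubation.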
PI5P4K alpha inh = blocks human PI5P4K alpha kinase activity; max response, %; AID 652105; 330,000 compounds, 1.2% hits; PI5P4Kalpha enzyme, ADP-Glo luminescence, 60 min; stronger effect = lower value; active = max response of -50% or lower; inconclusive = between -30% and -50%; inactive = -30% or higher; also: value at the top dose of about 77 µM; % is scaled to controls: 0 for no effect and ±100 for the full control effect
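Controls without substrate or without enzyme flank wells where PI5P4Kalpha converts substrate using 5 microM ATP (final). Incubation lasts 60 minutes at room temperature; ADP formed is read by ADP-Glo luminescence.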
HP1b chromo inh = inhibitors of HP1-beta chromodomain binding to methylated histone tails. P83916. AlphaScreen HP1-beta / biotin-H3K9me3 peptide binding. Potency, µM (series often up to 114 µM), for the others: top-dose activity change, negative = inhibition, most hits filed as inhibitors. 390,000 compounds, 0.56% hits. AID 540317; also: potency is read from the fitted curve at half-maximal effect; nearly all actives have a fitted effect of over 70% in size
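AlphaScreen: HP1-beta (50 nM) preformed 30 min with biotin-H3(1-18)K9me3 peptide (50 nM) in PBS pH 7.4, 0.01% Tween-20. Compound added for 30 min at RT, then streptavidin donor/nickel chelate acceptor beads (10 ug/mL) for 30 min.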
BAZ2B block = blocks human BAZ2B. AlphaScreen BAZ2B-H3K14Ac peptide displacement. Q9UIF8. Potency, µM (doses to about 114 µM), for inactives: at the top dose activity change, negative = inhibition, hits mostly inhibitors. 360,000 compounds, 4.4% hits. AID 504333; also: potency is read from the fitted curve at half-maximal effect; % is scaled to controls: 0 for no effect and ±100 for the full control effect; nearly all actives have a fitted effect of over 60% in size
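BAZ2B 50 nM plus b-H3(5-23)K14Ac 50 nM, PBS pH 7.4/0.01% Tween-20, 30 min RT; compound added (max 110 uM), 30 min RT; streptavidin donor/Ni-chelate acceptor beads 10 ug/mL final, 20 min dark; AlphaScreen read.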
JMJD2E inh = JMJD2E (human) inhibition. B2RXH2. JMJD2E catalytic domain, FDH-coupled NADH fluorescence (FDH is formaldehyde dehydrogenase). Potency, µM (top dose mostly 57.1 µM), without a hit: at the highest dose activity change, negative = inhibition, hits mostly inhibitors. 230,000 compounds, 1.6% hits; active = well fitted inhibition curve with a large enough effect, not every such curve was filed as active; inconclusive = small, poorly fitted or top-dose-only effect, or another doubt; inactive = no such curve, though single readings can be large or run the other way;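 also: potency is read from the fitted curve at half-maximal effect; 0% = wells with enzyme and -100% = buffer wells without enzyme; nearly all actives have a fitted effect of over 50% in size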
Starred values were filed as active, the others as inactive; [ ] = remark or other dose. Unless noted, calls follow the shape of the dose curve; as a rule, active = well fitted inhibition curve with a large enough effect; inconclusive = small, poorly fitted or top-dose-only effect; inactive = no such curve, though single readings can be large or run the other way.

CC(C)[C@@H]1NC(=O)c2cc([N+](=O)[O-])cc(I)c2NCCCC[C@@H](C(=O)NC(CC(=O)O)C(N)=O)NC(=O)[C@H](CO)NC1=O (some centres not stated) was read as L3MBTL1 block inconclusive, BAZ2B block 50µM* and JMJD2E inh 4%.
For O=C(N/N=C/c1cccnc1)c1cccc(Cl)c1 the results were JMJD2A Tudor inh -10%, PI5P4K alpha inh 0, HP1b chromo inh 34% and BAZ2B block 4%.
Screening C=C1/C=C(\C)C(C)(O)CC(O)CC(=O)C(O)C(O)C(C)CC(C)OC(=O)/C(C)=C/CC/C=C/C(OC)C(O)CC(C)C1 (configuration not stated) returned JMJD2A Tudor inh -16%, L3MBTL1 block 2%, PI5P4K alpha inh 2 and HP1b chromo inh 27%.
CCOC(=O)c1csc(COc2ccc(OC)cc2)n1 was read as JMJD2A Tudor inh -9%, L3MBTL1 block 17%, PI5P4K alpha inh 1, HP1b chromo inh 18%, BAZ2B block 3% and JMJD2E inh -2%.
Screening Cc1ccccc1S(=O)(=O)Cc1ccc(C(=O)NC2CCCC2)o1 returned JMJD2A Tudor inh -8%, PI5P4K alpha inh 1, HP1b chromo inh 67% and BAZ2B block -1%.
Cc1cc(OCC(O)CN2CCN(c3ccccn3)CC2)cc(C)c1Cl (configuration not stated) was read as JMJD2A Tudor inh inconclusive, L3MBTL1 block -2%, PI5P4K alpha inh 4, HP1b chromo inh -8% and BAZ2B block inconclusive.
Screening CC(C)(C)c1ccc(C(=O)NCC(=O)OC(C(=O)Nc2cc(C(F)(F)F)ccc2Cl)c2ccccc2)cc1 (configuration not stated) returned JMJD2A Tudor inh -21%.
Cc1cccc(Cl)c1OCCN1CCCC1 was read as JMJD2A Tudor inh 4µM*, L3MBTL1 block 0%, PI5P4K alpha inh -8, HP1b chromo inh -8% and BAZ2B block inconclusive.
Screening COc1cccc(-c2nnc(NC(=O)C(C)C)o2)c1 returned JMJD2A Tudor inh inconclusive, L3MBTL1 block -14%, PI5P4K alpha inh 7, HP1b chromo inh 40%, BAZ2B block 79µM* and JMJD2E inh 1%.
`COc1cccc(C2=CC(c3ccc(OC)c(OC)c3OC)n3ncnc3N2)c1` (configuration not stated) gave JMJD2A Tudor inh -33%, HP1b chromo inh 25% and BAZ2B block 50µM*.
For Cc1cccc(C)c1NC(=O)C(c1ccc(-c2ccccc2)cc1)n1c(=O)c(-c2ccco2)nc2ccccc21 (configuration not stated) the results were PI5P4K alpha inh -99*.
Screening CCOC(=O)c1cccc2c1N[C@@H](c1ccc(F)cc1)[C@H]1CC=C[C@@H]21 returned JMJD2A Tudor inh 40µM*, HP1b chromo inh inconclusive and BAZ2B block inconclusive.
For COc1ccc(-c2nc3cccc(OC)c3c(=O)n2Cc2ccccc2)cc1COc1ccc(NC(C)=O)cc1 the results were JMJD2A Tudor inh 50µM*.
Screening O=C1C(Cl)=C(NCCN2CCOCC2)C(=O)c2ncccc21 returned JMJD2E inh 29%.
Screening COC(=O)N/N=C\c1c(C)[nH]n(-c2ccccc2)c1=O returned JMJD2A Tudor inh inconclusive, L3MBTL1 block 2%, PI5P4K alpha inh -4, HP1b chromo inh 14%, BAZ2B block inconclusive and JMJD2E inh inconclusive.
Cc1cc(=O)n(Cc2ccccc2Cl)c2c1c(C)nn2-c1ccccc1 was read as JMJD2A Tudor inh 29%, HP1b chromo inh 78% and BAZ2B block 27%.
`CCCCCCCN1C/C=C\C(c2ccc(OC)cc2)N(Cc2ccc(F)cc2)C(=O)[C@H]1Cc1ccccc1` (some centres not stated) gave JMJD2A Tudor inh 1%, PI5P4K alpha inh 19, HP1b chromo inh 59%, BAZ2B block 5% and JMJD2E inh -7%.
`CCN1/C(=C\C=C(C(C)=O)C(C)=O)Sc2ccccc21` gave JMJD2A Tudor inh -30%, PI5P4K alpha inh 2, HP1b chromo inh -5%, BAZ2B block inconclusive and JMJD2E inh -3%.
Screening COc1ccc(-c2cc(=O)n(CCC#N)[nH]2)cc1 returned JMJD2A Tudor inh -14%, L3MBTL1 block -11%, PI5P4K alpha inh 2, HP1b chromo inh 21%, BAZ2B block -10% and JMJD2E inh 1.8µM*.
For C#CCOCCOCCOCCNc1nc(N2CCN(C(=O)C([C@@H](C)CC)n3cc(C(N)CO)nn3)CC2)nc(N2CCN(C(=O)[C@H](CCC(=O)O)n3cc(C(N)Cc4ccc(O)cc4)nn3)CC2)n1 (some centres not stated) the results were BAZ2B block 40µM* and JMJD2E inh 1%.
For O=C1NC(=O)C([N+](=O)[O-])=C(O)C1=O the results were PI5P4K alpha inh -65*.
`N#CC(C#N)=Cc1cc2ccccc2nc1N1CCCCC1` gave JMJD2A Tudor inh inconclusive, L3MBTL1 block -15%, PI5P4K alpha inh 0, HP1b chromo inh -26%, BAZ2B block 40µM* and JMJD2E inh -8%.
CCN(CC)S(=O)(=O)c1ccc(OC)c(NC(=O)C2CC(=O)N(c3ccc(C)cc3)C2)c1 (configuration not stated) was read as JMJD2A Tudor inh -2%, L3MBTL1 block -9%, PI5P4K alpha inh 6, HP1b chromo inh 27%, BAZ2B block -26% and JMJD2E inh -5%.
`CCCCCc1cc(=O)oc2c(C(CCN3CCCCC3)c3ccc4c(c3)OCO4)c(OC)cc(OC)c12` (configuration not stated) gave JMJD2A Tudor inh 45µM*, PI5P4K alpha inh 5, HP1b chromo inh -24%, BAZ2B block inconclusive and JMJD2E inh -9%.
NC(=O)NC(=O)CSc1nc(C2CCCCC2)n(-c2ccccc2)n1 was read as JMJD2A Tudor inh -10%, L3MBTL1 block -2%, PI5P4K alpha inh 4, HP1b chromo inh 1%, BAZ2B block -3% and JMJD2E inh 10%.
For Cc1ccc(S(=O)(=O)N(CCc2ccccc2)CC(=O)Nc2ccc(Br)cc2)cc1 the results were JMJD2A Tudor inh -4%, HP1b chromo inh 36% and BAZ2B block 7%.
For CN(C(=O)Cn1cc(S(=O)(=O)Cc2ccccc2Cl)c2ccccc21)c1ccccc1 the results were JMJD2A Tudor inh -21%, HP1b chromo inh 11% and BAZ2B block 3%.
